Reference: the supplement of paper PMC7411054
Counter-ions that a name gives are not always drawn.

Assays:
Conditions in all cases: treatment time: 24 h
[1] = test system: HepG2-GM130-SQSTM1; assay: lowest phenotypically active concentration; higher = less potent
In short: (§1)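 Live-cell features were measured per well and normalised to solvent control wells after fifteen gene-edited A549, HepG2 and WPMY1 reporter lines had been treated for 24 h at 0.3, 1, 3 or 9 µM in four wells each. A condition was deviating when ≥3 of 4 wells sat beyond the 95th percentile of control Euclidean distances. It was reproducible when the median replicate Pearson correlation exceeded the 95th percentile of non-replicates. Phenotypic activity demanded both.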

[2] = test system: WPMY1-TP53BP1-CLTA; assay: as above
In short: as §1

[3] = test system: A549-CANX-COX4; assay: phenotypically active (imaging signature differs from DMSO and reproducible) at any of 0.3-9 uM (binary (1 = active, 0 = inactive)); higher = active
In short: as §1

[4] = test system: A549-TP53BP1-CLTA; assay: as above
In short: as §1

[5] = test system: HepG2-ACTB-RAB5A; assay: as above
In short: as §1

[6] = test system: HepG2-CANX-COX4; assay: as above
In short: as §1

[7] = test system: HepG2-GM130-SQSTM1; assay: as above
In short: as §1

[8] = test system: HepG2-TP53BP1-CLTA; assay: as above
In short: as §1

[9] = test system: HepG2-TUBA1B-RELA; assay: as above
In short: as §1

[10] = test system: WPMY1-ACTB-RAB5A; assay: as above
In short: as §1

[11] = test system: WPMY1-CANX-COX4; assay: as above
In short: as §1

[12] = test system: WPMY1-GM130-SQSTM1; assay: as above
In short: as §1

[13] = test system: WPMY1-TP53BP1-CLTA; assay: as above
In short: as §1

[14] = test system: WPMY1-TUBA1B-RELA; assay: as above
In short: as §1

[15] = test system: WPMY1-ACTB-RAB5A; assay: lowest phenotypically active concentration; higher = less potent
In short: as §1

[16] = test system: WPMY1-GM130-SQSTM1; assay: as above
In short: as §1

[17] = test system: WPMY1-CANX-COX4; assay: as above
In short: as §1

SMILES	lowest phenotypically active concentration [1] [µM]	lowest phenotypically active concentration [2] [µM]	phenotypically active [3]	phenotypically active [4]	phenotypically active [5]	phenotypically active [6]	phenotypically active [7]	phenotypically active [8]	phenotypically active [9]	phenotypically active [10]	phenotypically active [11]	phenotypically active [12]	phenotypically active [13]	phenotypically active [14]	lowest phenotypically active concentration [15] [µM]	lowest phenotypically active concentration [16] [µM]	lowest phenotypically active concentration [17] [µM]
O=c1[nH]cc(F)c(=O)[nH]1 [5-Fluorouracil]	3	9	1 (active)	1 (active)	1 (active)	1 (active)	1 (active)	1 (active)	1 (active)	0 (inactive)	0 (inactive)	0 (inactive)	1 (active)	0 (inactive)	–	–	–
CCN1CCN(c2ccc(Nc3cc(N(C)C(=O)Nc4c(Cl)c(OC)cc(OC)c4Cl)ncn3)cc2)CC1	–	–	0 (inactive)	0 (inactive)	0 (inactive)	0 (inactive)	0 (inactive)	0 (inactive)	0 (inactive)	1 (active)	0 (inactive)	1 (active)	0 (inactive)	0 (inactive)	9	9	–
CC[C@H](C)[C@H](NC(=O)OCc1ccccc1)C(=O)N[C@@H](CCC(=O)OC(C)(C)C)C(=O)N[C@@H](C)C(=O)N[C@H](C=O)CC(C)C	≤ 0.3	≤ 0.3	1 (active)	1 (active)	1 (active)	1 (active)	1 (active)	1 (active)	1 (active)	1 (active)	1 (active)	1 (active)	1 (active)	1 (active)	≤ 0.3	≤ 0.3	≤ 0.3
Cc1nc(NC(=O)N2CCC[C@H]2C(N)=O)sc1-c1ccnc(C(C)(C)C(F)(F)F)c1 [alpelisib]	1	3	1 (active)	1 (active)	1 (active)	1 (active)	1 (active)	1 (active)	1 (active)	0 (inactive)	1 (active)	1 (active)	1 (active)	1 (active)	–	3	3
COc1ccc2c(Oc3ccc(NC(=O)c4c(C)n(CC(C)(C)O)n(-c5ccccc5)c4=O)nc3)ccnc2c1	9	–	0 (inactive)	0 (inactive)	0 (inactive)	1 (active)	1 (active)	1 (active)	1 (active)	0 (inactive)	0 (inactive)	0 (inactive)	0 (inactive)	0 (inactive)	–	–	–
CCCCC1C(=O)N(c2ccccc2)N(c2ccc(O)cc2)C1=O (configuration not stated) [oxyphenbutazone]	–	–	0 (inactive)	0 (inactive)	0 (inactive)	0 (inactive)	0 (inactive)	0 (inactive)	0 (inactive)	0 (inactive)	0 (inactive)	0 (inactive)	0 (inactive)	1 (active)	–	–	–
COc1cc2ncn(-c3cc(OCc4ccccc4C(F)(F)F)c(C(N)=O)s3)c2cc1OC	≤ 0.3	1	1 (active)	1 (active)	1 (active)	1 (active)	1 (active)	1 (active)	1 (active)	1 (active)	1 (active)	0 (inactive)	1 (active)	1 (active)	≤ 0.3	–	1
CC[C@@H]1C(=O)OC[C@@H]1Cc1cncn1C [Pilocarpine hydrochloride]	–	–	0 (inactive)	0 (inactive)	0 (inactive)	0 (inactive)	0 (inactive)	0 (inactive)	0 (inactive)	0 (inactive)	0 (inactive)	0 (inactive)	0 (inactive)	0 (inactive)	–	–	–
OCc1ccccc1O[C@@H]1O[C@H](CO)[C@@H](O)[C@H](O)[C@H]1O [Salicin]	–	–	0 (inactive)	0 (inactive)	0 (inactive)	0 (inactive)	0 (inactive)	0 (inactive)	0 (inactive)	0 (inactive)	0 (inactive)	0 (inactive)	0 (inactive)	0 (inactive)	–	–	–
CCOc1cc(N2CCC(O)CC2)ccc1Nc1ncc2c(n1)N(C)c1ccccc1C(=O)N2C	3	3	1 (active)	1 (active)	1 (active)	1 (active)	1 (active)	1 (active)	1 (active)	1 (active)	1 (active)	1 (active)	1 (active)	1 (active)	3	3	3
Cc1ccc(C(=O)c2ccc(CC(=O)O)n2C)cc1 [tolmetin]	–	–	0 (inactive)	0 (inactive)	0 (inactive)	0 (inactive)	0 (inactive)	0 (inactive)	0 (inactive)	0 (inactive)	0 (inactive)	0 (inactive)	0 (inactive)	0 (inactive)	–	–	–
N#Cc1c(NC(=O)c2cccc3ccccc23)sc2c1CCCC2	≤ 0.3	≤ 0.3	1 (active)	1 (active)	1 (active)	1 (active)	1 (active)	1 (active)	1 (active)	1 (active)	1 (active)	1 (active)	1 (active)	1 (active)	≤ 0.3	≤ 0.3	≤ 0.3
